Rows were chosen to be rich in hits. Some 18% of all compounds tested hit in one or more screens of this group.
DT40 TDP1 CPT = DT40-hTDP1 cell growth loss with CPT; chicken DT40 Tdp1-/-;hTDP1 cells + 20 nM CPT, ATP luminescence, 48 h; Potency, µM (highest dose often 46.2 µM), usual class: inhibitors; 420,000 compounds, 12% hits; AID 686979; further: nearly all actives have a fitted effect of over 55% in size
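Chicken DT40 Tdp1-/- cells complemented with human TDP1, 400 cells/well, exposed to compounds plus 20 nM camptothecin for at least 48 h at 37 C; viability read as ATP content by CellTiter-Glo luminescence.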
TDP1 inh = blocks human tyrosyl-DNA phosphodiesterase 1; Potency, µM (titrated, usually from 130 µM), usual class: inhibitors; 350,000 compounds, 0.28% hits; recombinant TDP1, AlphaScreen DNA substrate cleavage; Q9NUW8; AID 485290; further: nearly all actives have a fitted effect of over 40% in size
Target sequence (Q9NUW8 whole entry, looked up): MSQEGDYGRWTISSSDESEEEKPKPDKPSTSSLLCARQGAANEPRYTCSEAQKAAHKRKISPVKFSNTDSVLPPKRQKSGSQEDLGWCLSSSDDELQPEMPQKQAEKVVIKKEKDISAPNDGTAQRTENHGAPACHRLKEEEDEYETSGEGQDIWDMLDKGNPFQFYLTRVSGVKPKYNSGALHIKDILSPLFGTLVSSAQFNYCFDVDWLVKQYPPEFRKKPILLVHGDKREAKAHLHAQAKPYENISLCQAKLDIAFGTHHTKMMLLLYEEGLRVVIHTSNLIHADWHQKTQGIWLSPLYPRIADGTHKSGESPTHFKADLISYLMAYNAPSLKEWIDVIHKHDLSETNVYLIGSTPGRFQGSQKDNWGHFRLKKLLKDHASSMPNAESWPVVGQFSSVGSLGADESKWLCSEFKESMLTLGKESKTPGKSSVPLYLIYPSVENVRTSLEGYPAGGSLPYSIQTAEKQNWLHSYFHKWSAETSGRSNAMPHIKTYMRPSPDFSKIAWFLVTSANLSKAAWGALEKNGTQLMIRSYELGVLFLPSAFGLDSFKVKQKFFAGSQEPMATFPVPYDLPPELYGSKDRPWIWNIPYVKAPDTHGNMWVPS
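AlphaScreen read-out: signal falls as enzyme removes the 3' tyrosine-FITC from a 5'-biotinylated DNA oligo (15 nM, 5 min, RT). Enzyme was E. coli-made recombinant Tdp1 at 1 nM, exposed to compound for 15 min beforehand; beads 10 ug/ml, 10 min.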
VDR inh = vitamin D3 receptor (human) inhibition | P11473 | VDR-SRC2-3 peptide fluorescence polarization, 2 h | Potency, µM, hits mostly inhibitors | 400,000 compounds, 0.93% hits
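Compounds are added to VDR with labelled SRC2-3 coactivator peptide and held 2 h at room temperature. Inhibition of the VDR–peptide interaction is then read as a change in fluorescence polarization.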
TDP1 cell noCPT = qHTS for Inhibitors of human tyrosyl-DNA phosphodiesterase 1 (TDP1): qHTS in cells in absence of CPT | DT40 Tdp1-/- hTDP1 cells, no CPT, ATP luminescence, 48 h | Potency, µM (top dose mostly 46.2 µM), usual class: inhibitors | 420,000 compounds, 15% hits | AID 686978, 2013; further: nearly all actives have a fitted effect of over 55% in size
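Compound effects on proliferation are scored in DT40 Tdp1-/-;hTDP1 cells in the absence of CPT. ATP levels (CellTiter-Glo luminescence) are recorded after a ≥48 hr, 37 °C incubation.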
PLK1 PBD inh = inhibitors of human PLK1 polo-box domain binding. P53350. Plk1 PBD binding of FITC phosphopeptide, fluorescence polarization. Potency, µM, actives largely listed as inhibitors. 360,000 compounds, 2.8% hits; further: series mostly up to about 57 µM; nearly all actives have a fitted effect of over 65% in size
GCN5L2 inh = GCN5L2 (KAT2A) acetyltransferase inhibition; GCN5L2 HAT assay, ThioGlo1 CoA-SH fluorescence; Potency, µM (titrated, usually from 58.9 µM), most hits filed as inhibitors; 390,000 compounds, 0.21% hits; AID 504327; Q92830
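Titration-based screen in which CoA formation is detected via maleimide probe ThioGlo1 (50uM) turning fluorescent on thiol reaction; substrates H3(1-25) 75uM and acetyl-CoA 70uM, GCN5L2 20nM, 20 min incubation at room temperature.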
Each line names hits and unclear results; the compound was inactive in the other large screens. The call rests on the fitted dose curve; in most records, active means well fitted curve in the direction sought with a large enough effect; inconclusive means small, poorly fitted or top-dose-only effect, or another doubt; inactive means no such curve, though single readings can be large; an effect the other way counts as inactive or inconclusive.

CCCn1c(C)nc2c(N3CCC(N(C)C)C3)nc(C)nc21 (stereo not drawn)	none (no result: DT40 TDP1 CPT, VDR inh, TDP1 cell noCPT, PLK1 PBD inh, GCN5L2 inh)
C=CCn1c(SCC(=O)Nc2ccc(C)cc2C)nnc1-c1cccnc1	none
O=C(O)C(Cc1ccc(Cl)cc1)NS(=O)(=O)c1ccc(Cl)cc1 (stereo not drawn)	none (no result: TDP1 inh)
Cc1cc(-c2ccc(C)c(S(=O)(=O)NCC3CCN(Cc4ccccc4F)CC3)c2)on1	DT40 TDP1 CPT 18µM, TDP1 cell noCPT 23µM
Brc1cccc(-c2nnn3c2nc(NCc2ccc4c(c2)OCO4)c2ccccc23)c1	DT40 TDP1 CPT inconclusive, TDP1 cell noCPT inconclusive (no result: PLK1 PBD inh)
CC1CCCCN1c1cc2c(cc1F)c(=O)c(S(=O)(=O)c1ccccc1)cn2Cc1ccccc1 (stereo not drawn)	DT40 TDP1 CPT 8.2µM, TDP1 cell noCPT 8.2µM (no result: PLK1 PBD inh)
CC(C)OC(=O)c1cc(NC(=S)Nc2ccc([N+](=O)[O-])cc2)cc(C(=O)OC(C)C)c1	DT40 TDP1 CPT 9.2µM, TDP1 cell noCPT 12µM
CCOC1=C2[C@H](c3ccc(CC)cc3)N(S(=O)(=O)c3ccc(C)cc3)C[C@H]2C(C#N)(C#N)C(C#N)(C#N)C1	DT40 TDP1 CPT 3.7µM, TDP1 cell noCPT 3.3µM, PLK1 PBD inh 17µM (no result: TDP1 inh, VDR inh, GCN5L2 inh)
O=C(NCc1ccncc1)c1ccc(N2CCCC2)c([N+](=O)[O-])c1	DT40 TDP1 CPT inconclusive, TDP1 cell noCPT 18.4µM
CCc1nnc(NC(=O)CSc2nc(-c3ccccc3)cc(-c3ccc(F)cc3)c2C#N)s1	DT40 TDP1 CPT 9.2µM, TDP1 cell noCPT inconclusive
COc1ccc(C(=O)Nn2c(SCc3ccc([N+](=O)[O-])cc3)nc3ccccc3c2=O)cc1	DT40 TDP1 CPT inconclusive, TDP1 cell noCPT inconclusive
Cc1ncc2c(c1CNC(=O)/C=C/c1cccs1)CCN(C(=O)C1CCCO1)C2 (stereo not drawn)	none (no result: TDP1 inh, VDR inh, PLK1 PBD inh, GCN5L2 inh)
COc1ccc(N2CCN(c3cc(C(=O)NC4CCCCC4)ncn3)CC2)cc1OC	DT40 TDP1 CPT inconclusive, TDP1 cell noCPT inconclusive (no result: TDP1 inh, VDR inh, GCN5L2 inh)
Cc1cnc(SCc2ccccn2)nc1C1CCCN(C(=O)c2ccc3c(c2)OCO3)C1 (stereo not drawn)	DT40 TDP1 CPT 20.6µM, TDP1 cell noCPT inconclusive (no result: TDP1 inh, VDR inh, PLK1 PBD inh, GCN5L2 inh)
O=C(Cc1ccc(F)cc1)NCCc1csc2nc(-c3ccc(Cl)cc3)nn12	DT40 TDP1 CPT inconclusive, TDP1 cell noCPT 21µM (no result: PLK1 PBD inh)
COc1ccc(NC(=O)CN2C(=O)C(C)SC(C)C2=O)cc1 (stereo not drawn)	none
CC(=O)CSc1nnc2[nH]c(=O)cc(N)n12	none (no result: PLK1 PBD inh)
COc1cccc(-c2ncc3ccccc3c2COC(=O)c2ccc(C(C)(C)C)cc2)c1	DT40 TDP1 CPT inconclusive, TDP1 cell noCPT inconclusive
CN1CCN(c2nc(-c3ccc4c(c3)OCO4)nc3ccccc23)CC1	DT40 TDP1 CPT inconclusive, TDP1 cell noCPT inconclusive (no result: TDP1 inh, PLK1 PBD inh)
Cc1ccc(NC(=O)c2oc3ccccc3c2COC(C)C)cc1S(=O)(=O)N1CCOCC1	DT40 TDP1 CPT 18.4µM, TDP1 cell noCPT 23.1µM
CN1CCN(C2CCCCC2NS(=O)(=O)c2ccccc2)CC1 (stereo not drawn)	none
Cc1ccc2nc(Nc3ccccc3)c(/C=N/O)c(=O)n2c1	DT40 TDP1 CPT 2.59µM, TDP1 cell noCPT 6.51µM
Cc1nn(CC(=O)N(C)Cc2ccccc2)c(=O)c2cccn12	none
CCCCC1CCC(C(=O)N2CC(=O)Nc3ccc(Br)cc3C2c2ccc(F)cc2)CC1 (stereo not drawn)	DT40 TDP1 CPT 23.1µM, TDP1 cell noCPT 13µM (no result: PLK1 PBD inh)
O=C(Nc1ncc(Cc2ccc(F)cc2)s1)c1ccc2c(c1)CC(c1ccccc1)OC2=O (stereo not drawn)	DT40 TDP1 CPT inconclusive, TDP1 cell noCPT 23µM (no result: PLK1 PBD inh)
O=C(CN1C(=O)/C(=C/c2ccc(C(F)(F)F)cc2)Sc2ccccc21)NCCCN1CCOCC1	DT40 TDP1 CPT 26µM, TDP1 cell noCPT inconclusive
COCCCNC(=O)c1csc([C@@H]2O[C@H](CO)[C@H](O)[C@H](O)[C@H]2O)n1	none (no result: TDP1 inh, VDR inh, GCN5L2 inh)
COC(=O)CCC(C)C1CCC2C3C(OC(C)=O)CC4CC(O)CCC4(C)C3CC(O)C12C (stereo not drawn)	DT40 TDP1 CPT inconclusive, TDP1 cell noCPT 16µM (no result: TDP1 inh, VDR inh, GCN5L2 inh)
CCCCCC(=O)N1C[C@H](n2cc(COC(=O)c3ccccc3)nn2)[C@@H](O)C[C@@H]1c1ccc(OC)cc1	DT40 TDP1 CPT 21µM, TDP1 cell noCPT inconclusive (no result: TDP1 inh, VDR inh, GCN5L2 inh)
Cc1cc2c(s1)c1c(n2C)C(=O)N(Cc2ccccc2F)C1	none (no result: DT40 TDP1 CPT, TDP1 inh, VDR inh, TDP1 cell noCPT, PLK1 PBD inh)
CCCC(=O)Nc1nnc([C@H]2C[C@H](O)[C@@H](CO)O2)s1	none (no result: TDP1 inh, VDR inh, GCN5L2 inh)
COc1cc(=O)n2c(c1C(=O)NC(C)c1ccco1)CCN(C(=O)c1ccnc(Cl)c1)CC2 (stereo not drawn)	none (no result: TDP1 inh, VDR inh, PLK1 PBD inh, GCN5L2 inh)

High-throughput results as filed in PubChem BioAssay.
